A selection: hits, their analogues and other compounds. The true share with any hit is near 2.5%.
Mcl1 Noxa PPI = disrupts binding of human Mcl-1 to Noxa peptide. hit rate 1.5% among 220,000. AID 1022. inhibition, % at 21.7 µM. Q07820. TR-FRET Mcl-1/Noxa peptide binding, 2 h;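 active = compounds that cut the protein-peptide binding signal by more than 50% relative to plate controls in a single-dose test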;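 also: His-tagged Mcl-1 with rhodamine Noxa BH3 peptide and terbium anti-His antibody; 0% = Mcl-1 plus Noxa peptide wells and 100% = peptide-only wells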
14-3-3 Bad inh = disrupts binding of bovine 14-3-3 zeta to phospho-Bad peptide. P63103. TR-FRET 14-3-3zeta/Dy647-pBad peptide displacement, 1 h. inhibition, % at 21.7 µM. hit rate 0.71% among 220,000. AID 781;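 active = inhibition above about 70%, limit read from the data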;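 also: 0% = full 14-3-3 plus peptide FRET controls and 100% = background without 14-3-3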
Target sequence (P63103 whole entry, looked up): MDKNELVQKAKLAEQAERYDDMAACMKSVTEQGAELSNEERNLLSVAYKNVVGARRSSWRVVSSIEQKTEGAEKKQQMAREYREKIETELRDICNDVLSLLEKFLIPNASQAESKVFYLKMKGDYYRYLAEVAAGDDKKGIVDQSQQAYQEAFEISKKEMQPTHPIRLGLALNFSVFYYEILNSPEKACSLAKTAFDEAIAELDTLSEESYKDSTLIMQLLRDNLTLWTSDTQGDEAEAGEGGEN
MCL1-BIM inh = disrupts human MCL1 binding to BIM-BH3 peptide | Q07820 | GST-MCL1 / FITC-Bim-BH3 fluorescence polarization | inhibition, % at 10.9 µM | hit rate 0.68% among 320,000 | AID 2057;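 active = inhibition above the mean inhibition of all tested compounds plus 3 SD, set per campaign, cut at about 40% in these data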;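 also: 0% = DMSO wells and 100% = unlabeled Bim-BH3 peptide control; higher means more loss of mP so more displacement of Bim peptide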
Mcl1 Bid PPI = disrupts binding of human Mcl-1 to Bid peptide; Q07820; TR-FRET Mcl-1/Bid-Dy647 peptide binding, 1536-well; inhibition, % at 21.7 µM; hit rate 0.97% among 220,000;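 active = compounds that cut the binding signal by more than half at the single screening dose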;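 also: His-tagged Mcl-1 with europium anti-His antibody binding Bid BH3 peptide; 0% = Mcl-1 plus peptide wells and 100% = peptide-only wells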
Bim-Mcl-1 = disrupts Bim peptide binding to human Mcl-1. Bead-based flow cytometry, Bim peptide-Mcl-1 binding. inhibition, % at 10 µM. hit rate 0.1% among 190,000. AID 1009; in the data active = inhibition above about 40%;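 also: 0% = no compound tracer wells and 100% = peptide blocker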
An asterisk follows results filed as active; / = no result shown; [ ] = dose if it differs, or a comment.

SMILES	Mcl1 Noxa PPI	14-3-3 Bad inh	MCL1-BIM inh	Mcl1 Bid PPI	Bim-Mcl-1
COc1ccccc1NC(=O)COc1ccc(/C=N/NC(=O)CSCc2cc(C)cc(C)c2)cc1	-39.5	33.4	1.7	57.3*	-5.0
O=C(O)CS(=O)(=O)CC(=O)O	22.6	20.0	-3.3	58.1*	-3.0
CCn1c(SCC(=O)Nc2nc3ccc(C)cc3s2)nc2c(c1=O)SC(C)C2 (configuration not stated)	28.9	-1.9	9.0	56.2*	-1.0
C=CCn1c(SCC(=O)NCc2ccco2)nc2sc3c(c2c1=O)CCCC3	5.3	-16.5	1.0	-3.8	2.0
Cc1cnn(Cc2ccccc2)c1N	-4.5	-32.5	6.5	-23.9	4.0
COC(=O)C1=C[C@@H](C(=O)OC)[C@@H]2C3=C(C(=O)[C@@]2(C)NC(=O)c2ccccc2)[C@H](C)C(C(=O)OC)=C(C(=O)OC)[C@@H]3C1	/	/	11.1	/	/
O=C(c1ccc(S(=O)(=O)NCC2CCCO2)cc1)N1CCc2ccccc21 (configuration not stated)	13.5	2.8	9.8	-12.4	-5.0
O=[N+]([O-])c1ccc(S(=O)(=O)N2CCN(Cc3c[nH]c4ccccc34)CC2)cc1	11.0	78.7*	-1.7	26.1	0.0
O=C(Nc1ccnn1C1CCN(C2CCC2)CC1)c1cccc(F)c1	/	/	4.6	/	/
Cc1nc2ccccc2c(=O)n1/N=C/c1ccccc1O	7.6	-3.0	0.6	-26.5	/
COc1cccc(-c2cc(C(=O)NC3CC3)c3ccccc3n2)c1	/	/	0.4	/	/
COc1ccc(N2CCN(C(C)C(=O)N3CCCC3)CC2)cc1 (configuration not stated)	29.1	78.8*	10.0	19.7	-1.0
CCCCC(=O)Nc1ccc(C(=O)N2CCC(C(=O)OCC)CC2)cc1	16.6	5.4	5.2	-6.2	64.0*
CN(/N=C/c1ccncc1)C1=NS(=O)(=O)c2ccccc21	10.7	79.4*	-2.0	4.2	26.0
COC(=O)c1ccc(CSc2ncnc3sc(C)c(C)c23)o1	13.7	-5.5	20.1	58.7*	-2.0
COc1ccc2cc3cc(C(=O)NCC4CCCO4)oc3nc2c1 (configuration not stated)	-3.1	12.9	-3.8	12.1	-1.0
C=CCn1c(SCC(=O)c2[nH]c(C)c(C(C)=O)c2C)nnc1-c1ccncc1	8.4	7.0	-4.0	5.4	-1.0
Cc1cc(/C=C2/C(=N)N3C(=NC2=O)SN=C3S(C)(=O)=O)c(C)n1-c1ccccc1F	13.9	-16.0	-0.4	-1.2	0.0
COc1cc(/C=C(/C#N)c2nc3ccccc3c(=O)[nH]2)ccc1O	41.9	13.5	-57.0	70.4*	-2.0
CCOc1ccc(NC(=O)c2ccc(F)c(S(=O)(=O)N3CCN(c4ccccn4)CC3)c2)cc1	14.1	75.1*	1.8	-16.1	0.0
COc1ccccc1OCCn1ccnc1	/	/	-2.0	/	/
O=C(Cc1ccccc1)N/N=C/c1cccn1-c1ccc([N+](=O)[O-])cc1	7.2	2.3	15.6	-33.3	12.0
CCCCN(C)S(=O)(=O)c1ccc(C(=O)N=c2sc3cc(NC(C)=O)ccc3n2C)cc1	28.6	61.5	-0.2	69.7*	-29.0
O=C(CSCc1ccc(Cl)cc1)Nc1ccc(-c2nnc(-c3ccccc3)o2)cc1	30.1	63.7	0.4	59.3*	-6.0
COc1ccc(CCNC(=O)C2CC=CCC2C(=O)O)cc1 (configuration not stated)	/	/	7.9	/	/
SMILES	Mcl1 Noxa PPI	14-3-3 Bad inh	MCL1-BIM inh	Mcl1 Bid PPI	Bim-Mcl-1
COC(=O)[C@@H]1C[C@]2(Br)c3ccccc3N(S(=O)(=O)c3ccccc3)[C@@H]2N1C(=O)OC	/	/	2.3	/	/
C=CCNC(=O)c1ccccc1NS(=O)(=O)c1ccc(SC)cc1	-4.9	4.9	5.8	-7.4	0.0
COc1cccc(NC(=O)COC(=O)c2ccccc2C(=O)N2CCN(c3ccccc3)CC2)c1	2.2	-1.0	49.7*	-8.7	0.0
Cc1ccc(S(=O)(=O)/N=C2/C=C(C3C(=O)CC(C)(C)CC3=O)C(=O)c3ccccc32)cc1	79.8*	30.6	-9.2	25.6	4.0
COc1cccc(-c2cc(=O)c3cc(NC(=O)c4ccc(N(C)C)cc4)ccc3[nH]2)c1	57.5*	21.0	-4.3	16.7	0.0
O=C(COC(=O)c1cccc(Cl)c1)NCCN1C(=O)CSC1=O	30.3	-3.1	0.2	-3.1	-2.0
COC(=O)C(C)(C)ONC(=O)Nc1ccccc1[N+](=O)[O-]	-7.7	2.6	-1.9	-20.1	0.0
O=C1NC(=S)N/C1=C/c1cccn1-c1ccc([N+](=O)[O-])cc1	79.9*	2.5	13.8	-42.0	-4.0
